Source: PubChem (National Center for Advancing Translational Sciences (NCATS))
CHX counter: affects cycloheximide protein synthesis inhibition readout, counter-screen; AID 2314; 12% of 300,000 active; max response, %; cell reporter, cycloheximide protein synthesis inhibition counterscreen; in the data active = max response mostly above about 13%, no sharp cut-off; inactive = mostly below about 14%; also: read at 38.3 µM for the half of the compounds with a filed dose; 0% is about no effect
Shiga toxin inh: inhibitors of Shiga toxin in Vero cells. inhibition, % at 38.7 µM. Vero cells, Shiga toxin protein synthesis inhibition reporter. 9.2% of 290,000 active; in the data active = inhibition mostly above about 28%, no sharp cut-off; inactive = mostly below about 43%; also: 0% is about no effect
Pf growth 96h: P. falciparum growth inhibition at 96 hour, primary screen for plastid delayed-death inhibitors; P. falciparum luciferase reporter growth, 96 h; 6.9% of 320,000 active; AID 504834; Potency, µM (doses to about 28.7 µM), without a hit: at the highest dose activity change, negative = inhibition, most hits filed as inhibitors; also: potency is read from the fitted curve at half-maximal effect; % is scaled to controls: 0 for no effect and ±100 for the full control effect
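Delayed-death screen, second-generation endpoint: infected erythrocytes, 2% hematocrit, 0.05% parasitemia final; 96 hours at 37 C, 5% CO2; luciferase detection reagent; luminescence decrease equals reduced growth.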
LmPK inhibitor: LmPK (Leishmania mexicana) enzyme inhibition; purified LmPK, Kinase-Glo ATP luminescence, 1 h; Potency, µM (highest dose often 57.5 µM), for the others: top-dose activity change, negative = inhibition, usual class: inhibitors; Q27686; 0.37% of 290,000 active; also: potency is read from the fitted curve at half-maximal effect; % is scaled to controls: 0 for no effect and ±100 for the full control effect
Target sequence (Q27686 whole entry, looked up): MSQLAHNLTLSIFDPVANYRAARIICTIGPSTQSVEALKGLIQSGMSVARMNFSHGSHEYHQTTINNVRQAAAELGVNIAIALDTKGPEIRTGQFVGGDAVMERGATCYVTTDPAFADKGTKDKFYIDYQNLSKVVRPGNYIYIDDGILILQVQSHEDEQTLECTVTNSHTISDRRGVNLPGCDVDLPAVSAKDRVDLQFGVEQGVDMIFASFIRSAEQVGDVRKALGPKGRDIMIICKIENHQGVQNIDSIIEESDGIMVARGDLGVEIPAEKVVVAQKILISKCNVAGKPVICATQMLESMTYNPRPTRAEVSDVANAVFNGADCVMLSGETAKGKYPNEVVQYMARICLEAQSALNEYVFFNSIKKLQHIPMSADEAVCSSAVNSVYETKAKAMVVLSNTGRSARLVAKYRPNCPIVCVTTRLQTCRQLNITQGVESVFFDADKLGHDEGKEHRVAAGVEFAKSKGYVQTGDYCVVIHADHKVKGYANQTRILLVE
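In 50 mM imidazole pH 7.2 with 7 mM MgCl2, LmPK (0.1 nM) turned over PEP (0.5 mM) and ADP (0.1 mM) for 1 h at room temperature. Luciferase read-out of ATP.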
Pf growth 48h: inhibits P. falciparum growth in the first generation, 48 h. P. falciparum luciferase growth in erythrocytes, 48 h. Potency, µM (titrated, usually from 28.7 µM), for the others: at the top dose activity change, negative = inhibition, hits mostly inhibitors. 5.9% of 310,000 active; also: potency is read from the fitted curve at half-maximal effect; % is scaled to controls: 0 for no effect and ±100 for the full control effect
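In quantitative HTS format, infected erythrocytes bearing luciferase-reporter parasites were treated for a single generation at 37 C. Luminescence after adding detection reagent served as the growth measure.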
* hit, by the source's call; ? = inconclusive; nt = not tested or not shown; [ ] = dose if it differs, or a comment. Most compounds without a hit are left out; they make up all but 22% or so of the library. Unless noted, calls follow the shape of the dose curve; as a rule, active = well fitted inhibition curve with a large enough effect; inconclusive = small, poorly fitted or top-dose-only effect, or another doubt; inactive = no such curve, though single readings can be large or run the other way.

SMILES	CHX counter	Shiga toxin inh	Pf growth 96h	LmPK inhibitor	Pf growth 48h
O=C(Nc1cccnc1)c1cc(Br)c(Br)s1	nt	nt	11.7µM*	nt	?
CCN(CC)C(=O)CC(c1ccc(OC)cc1)c1c(OC)cc(OC)c2c(-c3ccccc3)cc(=O)oc12 (configuration not stated)	6.6	-1.9	nt	nt	nt
CCC1CCCCN1CCCNC(=O)c1ccc2c(c1)N(Cc1ccc(F)cc1)C(=O)c1ccccc1S2=O (configuration not stated)	-11.6	-18.6	?	3.4%	?
COc1ccc(-c2cc(C(=O)NC3CCCC3)no2)cc1	18.1*	93.4*	15.7%	-2.2%	89.6%
CCOc1ccccc1Oc1coc2cc(O)ccc2c1=O	-1.5	3.3	-24.1%	-19.3%	16.5%
CC(C)(C)C1CCC(N2CCN(c3ccccc3)CC2)CC1 (configuration not stated)	-0.8	3.0	?	-3.2%	-20.8%
O=C(CSC1=NNC(c2ccccn2)S1)Nc1cccc(Cl)c1 (configuration not stated)	40.2*	61.8*	?	4.1%	?
Cc1ccc(S(=O)(=O)N(CC(=O)Nc2ccc(Cl)cc2)C(=O)N2CCN(C)CC2)cc1	nt	nt	3.3%	nt	10.0%
O=C(C1CCN(S(=O)(=O)c2ccccc2F)CC1)N1CCc2ccccc2C1	-0.8	0.7	?	2.3%	-18.1%
c1ccc(Nc2nc3ccccc3n3nnnc23)cc1	45.3*	55.5*	-61.4%	-1.5%	?
O=C(CCCOc1ccc(Cl)cc1Cl)Nc1ccccn1	15.5	54.8*	-19.3%	1.3%	38.2%
CC(=O)c1ccc(N2CCN(C(=O)C(=O)c3c(C)[nH]c4ccccc34)CC2)cc1	15.4*	16.4	35.8%	2.6%	-12.9%
Cc1ccc(CN(C)C(=O)C2CCC(=O)N(CCc3ccccc3)C2)o1 (configuration not stated)	20.3*	31.4*	?	-5.1%	-3.5%
O=CN1Cc2[nH]c3ccccc3c2N(c2ccc(Cl)cc2)C1=O	-0.7	-7.4	9.28µM*	7.9%	nt
O=C(NCc1ccco1)C1CCN(c2nnc(-n3cccc3)s2)CC1	15.6*	16.3	7.9%	2.5%	7.9%
COc1cc(OC)cc(C(=O)NC(C(=O)Nc2ccc3nc(C)sc3c2)C(C)C)c1 (configuration not stated)	nt	nt	6.57µM*	nt	3.29µM*
Cc1ccc(OCC(=O)Nc2ccncc2)c(C)c1	19.9*	23.1	-5.0%	1.3%	30.9%
COc1ccccc1N1CCN(S(=O)(=O)c2c(C(=O)N3CCOCC3)c(C)n(C)c2C)CC1	9.2	-11.6	12.0%	-1.2%	33.9%
COc1ccc(/C=C(\C#N)C(=O)OCC(=O)Nc2ccc(C(C)(C)C)cc2)cc1	10.6*	20.6	24.9%	2.0%	22.8%
COc1cccc(C(=O)Nc2ncc3c(n2)CC(c2ccc(OC)cc2OC)CC3=O)c1 (configuration not stated)	-2.3	12.7	40.7%	2.6%	?
COc1ccc(C(=O)c2sc3nc(-c4ccc(OC)cc4)ccc3c2N)cc1	22.0*	39.8	321.0%	0.9%	16.9%
Cc1ccc(NC(=O)C2CC(=O)N(c3ccc4c(c3)OCCO4)C2)nc1 (configuration not stated)	nt	nt	7.6%	nt	7.2%
CSc1nc(-c2ccco2)nn1C(=O)c1ccc(Cl)cc1	-4.9	-11.4	-7.9%	0.5%	nt
c1ccc(-c2nnsc2Sc2ccccn2)cc1	31.9*	56.2*	20.5%	11.7%	33.5%
NC(=O)C1(C(N)=O)OC1c1ccccc1 (configuration not stated)	-2.5	23.3	31.5%	-0.6%	3.9%
SMILES	CHX counter	Shiga toxin inh	Pf growth 96h	LmPK inhibitor	Pf growth 48h
CCc1cccc(C)c1NC(=O)CN1CCN(S(=O)(=O)c2ccc(C(C)(C)C)cc2)CC1	nt	nt	0.928µM*	nt	1.65µM*
Cc1cccc(N2CCN(C(=O)C3CCCCC3)CC2)c1C	-0.7	-9.7	?	3.2%	nt
Cc1ccc(N2C(=S)N=C(Nc3ccccc3C)C23CCOC(C)(C)C3)cc1 (configuration not stated)	2.0	3.0	?	5.5%	?
Cc1ccc(C(=O)CC2(O)C(=O)N(C)c3ccccc32)s1 (configuration not stated)	-1.5	22.7	38.7%	3.3%	16.2%
Cc1ccc(NC2=CC(=O)CC(C)(C)C2)cc1C	18.1	7.7	?	4.2%	-9.0%
O=C(NCc1nc2ccccc2[nH]1)C1=C[C@@H](c2ccc3c(c2)OCO3)C[C@@H](OCc2ccc(CO)cc2)O1	1.5	16.0	?	6.5%	9.28µM*
O=c1cc(O)nc(SCc2ccccc2)n1-c1ccc(Cl)cc1	-2.7	3.5	33.2%	-1.0%	9.2%
Nc1nnc(SCCOc2ccc(Br)cc2)s1	18.4*	36.8	nt	3.0%	27.4%
COc1ccc(N2CCN(C(=O)c3cc([N+](=O)[O-])ccc3N3CCN(CCO)CC3)CC2)cc1	3.3	-33.9	?	-8.3%	-16.4%
CC(Oc1ccc(Cl)cc1Cl)C(=O)Nc1ccncc1 (configuration not stated)	-7.2	-18.0	-5.4%	1.8%	10.4µM*
CC(Oc1ccc(-c2ccccc2)c(F)c1)c1ccn(S(=O)(=O)c2ccc(F)cc2)n1 (configuration not stated)	13.1	23.4	?	2.7%	?
C=CCNC(=O)COc1cc(C)cc(C)c1C	-4.9	-8.8	64.3%	1.0%	24.3%
O=C(Nc1ccc(Cl)cc1)c1cccc(S(=O)(=O)Nc2ccccn2)c1	3.8	1.8	13.1µM*	4.2%	12.1%
CCOCCCNC(=O)c1ccc2c(=O)n(Cc3ccc(OC)cc3)c(=O)[nH]c2c1	1.4	2.6	56.2%	-7.4%	5.86µM*
C=CCNCC(=O)NN=C(c1ccccc1)c1ccccc1	2.7	-3.4	2.3%	1.7%	0.9%
O=C(NCc1ccncc1)C1CCCCC1	-3.5	-3.6	nt	-0.6%	-6.3%
COc1cccc(C(=O)NNc2nc(C)cc(C)n2)c1	-3.7	-2.5	2.0%	-1.4%	20.8%
COc1ccc(S(=O)(=O)N2CCCCCC2)cc1NC(=O)c1ccccc1	1.7	1.9	?	-6.9%	1.7%
C/C(=N\NC(=O)C1CC1)c1ccc(C(C)(C)C)cc1	21.4	17.7	0.0%	-4.1%	?
O=C1c2ccccc2C(=O)c2c1cccc2N1CCOCC1	27.4*	78.7*	103.5%	-13.9%	14.9%
Cc1cc(NC(=O)CSc2cn(C)c3ccccc23)no1	-7.0	-11.2	?	9.5%	nt
CC(C)CNC(=O)CSc1ccc(S(=O)(=O)N2CCN(C)CC2)cn1	nt	nt	?	nt	-1.4%
COC(=O)CCSCC(=O)N1N=C(c2ccc(Br)cc2)CC1c1cccc(OC)c1OC (configuration not stated)	9.1	-13.4	?	1.1%	?
Cc1cccc(C(=O)NNC(=O)c2ccc(F)cc2)c1	14.0*	16.4	?	-1.4%	2.7%
O=C(/C=C/c1cccc(Cl)c1)NCc1ccncc1	0.8	-8.2	?	-1.0%	16.4%
